IL1B secr inh: inflammasome signaling inhibition, IL-1 beta readout; THP-1 LPS/ATP IL-1B secretion, AlphaLISA, 16 h; stronger effect = lower value; activity change, % at 57.5 µM; 360,000 tested, 4.7% active; AID 743279; in the data active = activity change below about -50%; inconclusive = mostly about -30% to -49%
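THP-1 cells pretreated 1 hr with compounds (up to 57.5 uM final), then stimulated with LPS (250 ng/mL final) plus ATP (1.25 mM final); secreted IL-1B measured by AlphaLISA after 16 hr, decreased signal indicating inhibition.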
Gal4-VP16 FLuc: counter-screen for ROR gamma inhibitors: Gal4-VP16 reporter | Drosophila S2 Gal4-VP16 UAS-luciferase, luminescence, 20 h | Potency, µM (highest dose often 53.6 µM), usual class: inhibitors | 310,000 tested, 3.5% active | AID 2546;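 also: Gal4-VP16 expression switched on by copper sulfate through the metallothionein promoter; nearly all actives have a fitted effect of over 50% in size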
RORg inh: inhibitors of mouse ROR gamma transcriptional activity; Potency, µM (highest dose often 53.6 µM), actives largely listed as inhibitors; 310,000 tested, 5.4% active; Drosophila S2 Gal4-RORgamma UAS-luciferase reporter, 20 h; P51450; also: nearly all actives have a fitted effect of over 60% in size
Target sequence (P51450 whole entry, looked up, the tested form may be a part): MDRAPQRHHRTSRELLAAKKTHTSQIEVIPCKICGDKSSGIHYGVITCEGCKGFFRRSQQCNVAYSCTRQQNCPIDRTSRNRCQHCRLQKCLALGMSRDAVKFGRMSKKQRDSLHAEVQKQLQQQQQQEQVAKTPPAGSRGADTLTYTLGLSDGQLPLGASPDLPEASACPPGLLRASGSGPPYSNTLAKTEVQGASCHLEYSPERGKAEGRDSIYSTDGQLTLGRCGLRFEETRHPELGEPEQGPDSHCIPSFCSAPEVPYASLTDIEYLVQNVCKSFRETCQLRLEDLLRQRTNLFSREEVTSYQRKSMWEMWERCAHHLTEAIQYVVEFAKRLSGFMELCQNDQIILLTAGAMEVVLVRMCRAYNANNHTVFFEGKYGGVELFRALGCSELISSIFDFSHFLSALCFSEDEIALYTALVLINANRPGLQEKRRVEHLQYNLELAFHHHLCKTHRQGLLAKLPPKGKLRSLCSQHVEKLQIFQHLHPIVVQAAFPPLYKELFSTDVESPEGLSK
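Compounds are pin-transferred onto Drosophila Schneider cells expressing a copper-inducible Gal4–ROR gamma transactivation domain fusion. After 1 hr, copper sulfate is added to 700 uM final; luciferase is read 20 hr later.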
DT40 TDP1 CPT: DT40-hTDP1 cell growth loss with CPT. chicken DT40 Tdp1-/-;hTDP1 cells + 20 nM CPT, ATP luminescence, 48 h. Potency, µM (top dose mostly 46.2 µM), actives largely listed as inhibitors. 420,000 tested, 12% active. AID 686979; also: nearly all actives have a fitted effect of over 55% in size
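Chicken DT40 Tdp1-/- cells stably complemented with human TDP1 were seeded at 400 cells/well in medium containing 20 nM camptothecin, exposed to pin-transferred compounds, and grown at 37 °C for at least 48 hr. Viability was read as ATP luminescence.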
TDP1 cell noCPT: qHTS for Inhibitors of human tyrosyl-DNA phosphodiesterase 1 (TDP1): qHTS in cells in absence of CPT; DT40 Tdp1-/- hTDP1 cells, no CPT, ATP luminescence, 48 h; Potency, µM (series often up to 46.2 µM), actives largely listed as inhibitors; 420,000 tested, 15% active; also: nearly all actives have a fitted effect of over 55% in size
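Growth kinetics read by CellTiter-Glo luminescence after ≥48 hr at 37 °C. Cells: DT40 Tdp1-/- stably carrying human TDP1, 400 per well, compound exposure in the absence of CPT (DMSO vehicle).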
LDHA block: inhibitors of human lactate dehydrogenase A. P00338. purified LDHA, NADH/diaphorase-resazurin fluorescence; stronger effect = lower value. activity change, % (values are at about 110 or 230 µM). 480,000 tested, 0.15% active; in the data active = activity change below about -30%; inconclusive = mostly about -25% to -30%
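Human LDH5 (2 nM) was incubated with 0.06 mM NADH and 0.2 mM pyruvate for 5 min at room temperature in Tris pH 7.4. Remaining NADH was coupled through diaphorase/resazurin, and resorufin fluorescence was read at 0 and 20 min.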
Large screens that a line does not name were inactive. The list is not random: actives were taken first. Their share in the collection is about 18%. Unless noted, calls follow the shape of the dose curve; as a rule, active = well fitted curve in the direction sought with a large enough effect; inconclusive = small, poorly fitted or top-dose-only effect, or another doubt; inactive = no such curve, though single readings can be large; an effect the other way counts as inactive or inconclusive.

Cc1ccc(SSc2cc(C)ccc2N)c(N)c1	IL1B secr inh -108, DT40 TDP1 CPT 7.3µM, TDP1 cell noCPT 8.2µM (no result: Gal4-VP16 FLuc, RORg inh)
O=C(NCCc1ccc(Cl)cc1)C1CCCN(S(=O)(=O)N2CCCCCC2)C1 (stereo unspecified)	DT40 TDP1 CPT 18µM, TDP1 cell noCPT 16µM
COc1ccc(C(C)(O)c2nc(-c3cccc(O)c3)cs2)cc1 (stereo unspecified)	IL1B secr inh inconclusive, DT40 TDP1 CPT 18.4µM, TDP1 cell noCPT 23.1µM (no result: Gal4-VP16 FLuc, RORg inh)
Cc1ccc(Sc2ccccc2CN(C)C)c(N)c1	none (no result: IL1B secr inh, DT40 TDP1 CPT, TDP1 cell noCPT, LDHA block)
COc1ccc(-c2c(C)c3cc(OS(=O)(=O)c4ccc(F)cc4)ccc3oc2=O)cc1	none (no result: IL1B secr inh, Gal4-VP16 FLuc, RORg inh, DT40 TDP1 CPT, TDP1 cell noCPT)
Cn1c(=O)c2c(nc(Br)n2CC(=O)c2ccc(F)cc2)n(C)c1=O	none (no result: IL1B secr inh, Gal4-VP16 FLuc, RORg inh, DT40 TDP1 CPT, TDP1 cell noCPT)
COc1ccc(Cc2nnc(/C=C/c3ccccc3OC)o2)cc1	none (no result: IL1B secr inh, Gal4-VP16 FLuc, RORg inh, DT40 TDP1 CPT, TDP1 cell noCPT)
Cc1ccc(OCC(=O)Nc2ccc3c(c2)nc(CCN2CCN(C)CC2)n3C)cc1	DT40 TDP1 CPT inconclusive, TDP1 cell noCPT inconclusive
COc1cc(-c2noc(C)c2C#CC2(N)CCCCC2)cc(OC)c1OC	DT40 TDP1 CPT inconclusive, TDP1 cell noCPT inconclusive
CCOc1ccc2nc(NC(=O)CSc3ccccc3)sc2c1	DT40 TDP1 CPT inconclusive, TDP1 cell noCPT 26µM
COc1ccc(/C=N/NC(=O)c2cc(-c3ccccc3)nc3ccccc23)c(C(=O)O)c1OC	none
O=C(OCC(=O)N1N=C(c2ccc(Cl)cc2)CC1c1ccco1)c1ccco1 (stereo unspecified)	TDP1 cell noCPT inconclusive
N#CCN1CCN(CCC(=O)Nc2ccc(OCc3ccccc3)cc2)CC1	TDP1 cell noCPT 23.1µM
COc1ccc(-c2cc(NC=O)c3ncc(-c4cccc(C(=O)N(C)C)c4)n3c2)cn1	DT40 TDP1 CPT 23.1µM, TDP1 cell noCPT 16.4µM (no result: Gal4-VP16 FLuc, RORg inh)
CC(C)COC(=O)N1CCCCC1c1cc(C(=O)NCc2ccccc2)no1 (stereo unspecified)	DT40 TDP1 CPT 18µM, TDP1 cell noCPT inconclusive (no result: Gal4-VP16 FLuc, RORg inh)
O=C(O)CCc1ccc(-c2ccccc2)n1NC(=O)c1ccc(Cl)cc1	none (no result: IL1B secr inh, Gal4-VP16 FLuc, RORg inh, DT40 TDP1 CPT, TDP1 cell noCPT)
CC(c1ccccc1)N1CCn2c(nc3cc(NC(=O)c4cccs4)ccc32)C1 (stereo unspecified)	DT40 TDP1 CPT 26µM, TDP1 cell noCPT inconclusive (no result: IL1B secr inh)
COc1ccc(NC(=O)c2c(-c3ccc(C)cc3)nnc3ccccc23)c(OC)c1	DT40 TDP1 CPT 18.4µM, TDP1 cell noCPT 16.4µM (no result: IL1B secr inh, Gal4-VP16 FLuc, RORg inh)
CCCCn1c(CCC)nc([N+](=O)[O-])c1Sc1ccc(Cl)cn1	IL1B secr inh inconclusive, Gal4-VP16 FLuc 10µM, RORg inh inconclusive, DT40 TDP1 CPT 18µM, TDP1 cell noCPT inconclusive
C#CCOCCOCCOCCNc1nc(N2CCN(C(=O)CCCCCCCCCCNC(=O)[C@H](CCCCN)n3cc(CCO)nn3)CC2)nc(N2CCN(C(=O)CCCCCCCCCCNC(=O)[C@H](CCCCN)n3cc(CCCC(=O)O)nn3)CC2)n1	IL1B secr inh inconclusive (no result: Gal4-VP16 FLuc, RORg inh)
C=CCSCC(=O)NCC1(c2cccc(Cl)c2)CCOCC1	none (no result: IL1B secr inh, Gal4-VP16 FLuc, RORg inh, DT40 TDP1 CPT, TDP1 cell noCPT)
C(=N\Nc1nncc2ccccc12)/c1ccccn1	Gal4-VP16 FLuc 3.5µM, RORg inh 1.4µM, DT40 TDP1 CPT 2.3µM, TDP1 cell noCPT 2.9µM
CCOc1ccc(-c2nnc(SCC(=O)Nc3cc(C)on3)o2)cc1	RORg inh inconclusive, DT40 TDP1 CPT 8.2µM, TDP1 cell noCPT inconclusive
Cc1ccc(-n2nc3c(N4CCC(C(=O)NC5CCCCC5)CC4)nnc(C)c3c2C)cc1	DT40 TDP1 CPT inconclusive, TDP1 cell noCPT 12µM (no result: IL1B secr inh, Gal4-VP16 FLuc, RORg inh)
COc1ccc(-c2csc3nc(-c4cccnc4)nc(Cl)c23)cc1OC	IL1B secr inh -87, DT40 TDP1 CPT inconclusive, TDP1 cell noCPT inconclusive
CC(C)(C)OC(=O)N(Cc1ccccc1)Cc1cccc(OCc2cccc(NC(=O)c3ccccc3)c2)c1	DT40 TDP1 CPT 23µM, TDP1 cell noCPT 23µM (no result: Gal4-VP16 FLuc, RORg inh)
O=C(NCCOc1ccccc1)c1ccccc1Cl	Gal4-VP16 FLuc inconclusive
C[C@@H]1CCCCO[C@H](CN(C)C(=O)c2ccccc2)[C@@H](C)CN([C@H](C)CO)C(=O)c2cc(NC(=O)NC3CCCCC3)ccc2O1	DT40 TDP1 CPT inconclusive, TDP1 cell noCPT inconclusive (no result: Gal4-VP16 FLuc, RORg inh)
COc1ccc(S(=O)(=O)Nc2cc(OC)cc3cccnc23)cc1	Gal4-VP16 FLuc inconclusive, RORg inh 2.5µM (no result: IL1B secr inh, DT40 TDP1 CPT, TDP1 cell noCPT, LDHA block)
CCCCCn1c(SCc2ccccc2Cl)nc2c1c(=O)[nH]c(=O)n2C	none (no result: IL1B secr inh, Gal4-VP16 FLuc, RORg inh, DT40 TDP1 CPT, TDP1 cell noCPT)

Screening data: PubChem, National Center for Advancing Translational Sciences (NCATS)
